The campaign covered roughly 5,500 compounds. About 2,000 (36%) were called active. About 18% were inconclusive and are not listed. Cut-off read from the data, not from the text of the source: active = normalized growth mostly below about 0.91 (no sharp cut-off); inconclusive = no clear call, values can overlap the other calls; inactive = mostly above about 0.92. This is one part of the list.
Assay: chemical genetic growth profiling, strain panel (AID 1159580);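 note: tested at 20 µM; growth read once vehicle control cultures reached saturation at 30 °C; 1 = growth at the plate median or of vehicle wells; lower values mean less growth of the strain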
Conditions: growth OD

Measured: normalized growth

ClC(Cl)=C(c1ccc(Cl)cc1)c1ccc(Cl)cc1
inactive: S. cerevisiae deletion strains, locus YJR075W, strain HOC1, stronger effect = lower value 0.947 | S. cerevisiae deletion strains, locus YKL009W, strain mrt4, stronger effect = lower value 0.995 | S. cerevisiae deletion strains, locus YKL085W, strain MDH1 (second series), stronger effect = lower value 0.931 | S. cerevisiae deletion strains, locus YKL085W, strain MDH1, stronger effect = lower value 0.931 | S. cerevisiae deletion strains, locus YKL160W, strain elf1, stronger effect = lower value 0.998 | S. cerevisiae deletion strains, locus YKL190W, strain CNB1, stronger effect = lower value 0.966 | S. cerevisiae deletion strains, locus YKR001C, strain vps1, stronger effect = lower value 0.949 | S. cerevisiae deletion strains, locus YKR026C, strain gcn3, stronger effect = lower value 1 | S. cerevisiae deletion strains, locus YKR091W, strain srl3, stronger effect = lower value 0.985 | S. cerevisiae deletion strains, locus YLL001W, strain dnm1, stronger effect = lower value 0.996 | S. cerevisiae deletion strains, locus YLL026W, stronger effect = lower value 0.993 | S. cerevisiae deletion strains, locus YLL041C, strain sdh2, stronger effect = lower value 0.991 | S. cerevisiae deletion strains, locus YLR027C, strain aat2, stronger effect = lower value 1.01 | S. cerevisiae deletion strains, locus YLR058C, strain SHM2, stronger effect = lower value 0.962 | S. cerevisiae deletion strains, locus YLR102C, strain apc9, stronger effect = lower value 0.954 | S. cerevisiae deletion strains, locus YLR113W, strain HOG1, stronger effect = lower value 0.979 | S. cerevisiae deletion strains, locus YLR221C, strain rsa3, stronger effect = lower value 0.994 | S. cerevisiae deletion strains, locus YLR258W, strain gsy2, stronger effect = lower value 0.985 | S. cerevisiae deletion strains, locus YLR262C, strain YPT6 (second series), stronger effect = lower value 1.04 | S. cerevisiae deletion strains, locus YLR262C, strain YPT6, stronger effect = lower value 0.652 | S. cerevisiae deletion strains, locus YLR268W, strain sec22, stronger effect = lower value 0.969 | S. cerevisiae deletion strains, locus YLR320W, strain mms22, stronger effect = lower value 0.967 | S. cerevisiae deletion strains, locus YLR330W, strain CHS5, stronger effect = lower value 0.962 | S. cerevisiae deletion strains, locus YLR342W, strain FKS1 (second series), stronger effect = lower value 0.879 | S. cerevisiae deletion strains, locus YLR342W, strain FKS1, stronger effect = lower value 0.983 | S. cerevisiae deletion strains, locus YLR357W, strain rsc2, stronger effect = lower value 1 | S. cerevisiae deletion strains, locus YLR370C, strain arc18, stronger effect = lower value 0.996 | S. cerevisiae deletion strains, locus YLR371W, strain rom2, stronger effect = lower value 0.953 | S. cerevisiae deletion strains, locus YLR384C, strain iki3, stronger effect = lower value 0.987 | S. cerevisiae deletion strains, locus YLR418C, strain cdc73, stronger effect = lower value 0.905 | S. cerevisiae deletion strains, locus YML016C, strain PPZ1, stronger effect = lower value 0.946 | S. cerevisiae deletion strains, locus YML032C, strain rad52, stronger effect = lower value 0.949 | S. cerevisiae deletion strains, locus YML120C, strain ndi1, stronger effect = lower value 0.988 | S. cerevisiae deletion strains, locus YML124C, strain tub3, stronger effect = lower value 0.942 | S. cerevisiae deletion strains, locus YMR058W, strain fet3, stronger effect = lower value 0.996 | S. cerevisiae deletion strains, locus YMR078C, strain ctf18, stronger effect = lower value 0.925 | S. cerevisiae deletion strains, locus YMR125W, strain sto1, stronger effect = lower value 0.988 | S. cerevisiae deletion strains, locus YMR129W, stronger effect = lower value 0.997 | S. cerevisiae deletion strains, locus YMR205C, strain PFK2, stronger effect = lower value 0.959 | S. cerevisiae deletion strains, locus YMR223W, strain ubp8, stronger effect = lower value 0.964 | S. cerevisiae deletion strains, locus YMR231W, strain pep5, stronger effect = lower value 0.999 | S. cerevisiae deletion strains, locus YMR263W, strain SAP30, stronger effect = lower value 0.96 | S. cerevisiae deletion strains, locus YMR307W, strain GAS1, stronger effect = lower value 0.978 | S. cerevisiae deletion strains, locus YNL067W, strain RPL9B, stronger effect = lower value 0.974 | S. cerevisiae deletion strains, locus YNL071W, strain lat1, stronger effect = lower value 1 | S. cerevisiae deletion strains, locus YNL128W, strain TEP1, stronger effect = lower value 0.973 | S. cerevisiae deletion strains, locus YNL153C, strain GIM3, stronger effect = lower value 0.98 | S. cerevisiae deletion strains, locus YNL183C, strain NPR1, stronger effect = lower value 0.986 | S. cerevisiae deletion strains, locus YNL209W, strain ssb2, stronger effect = lower value 0.994 | S. cerevisiae deletion strains, locus YNL233W, strain BNI4, stronger effect = lower value 0.981 | S. cerevisiae deletion strains, locus YNL248C, strain rpa49, stronger effect = lower value 0.993 | S. cerevisiae deletion strains, locus YNL250W, strain rad50, stronger effect = lower value 0.917 | S. cerevisiae deletion strains, locus YNL271C, strain bni1, stronger effect = lower value 0.957 | S. cerevisiae deletion strains, locus YNL298W, strain CLA4, stronger effect = lower value 0.953 | S. cerevisiae deletion strains, locus YNL322C, strain KRE1 (second series), stronger effect = lower value 0.989 | S. cerevisiae deletion strains, locus YNL322C, strain KRE1, stronger effect = lower value 0.963 | S. cerevisiae deletion strains, locus YNR049C, strain mso1, stronger effect = lower value 0.994 | S. cerevisiae deletion strains, locus YNR052C, strain pop2, stronger effect = lower value 0.954 | S. cerevisiae deletion strains, locus YOL006C, strain TOP1, stronger effect = lower value 1.01 | S. cerevisiae deletion strains, locus YOL012C, strain htz1 0.487 | S. cerevisiae deletion strains, locus YOL147C, strain pex11, stronger effect = lower value 0.946 | S. cerevisiae deletion strains, locus YOR001W, strain rrp6, stronger effect = lower value 0.989 | S. cerevisiae deletion strains, locus YOR061W, strain CKA2, stronger effect = lower value 0.957 | S. cerevisiae deletion strains, locus YOR069W, strain VPS5, stronger effect = lower value 0.955 | S. cerevisiae deletion strains, locus YOR070C, strain gyp1, stronger effect = lower value 1 | S. cerevisiae deletion strains, locus YOR080W, strain dia2, stronger effect = lower value 0.988 | S. cerevisiae deletion strains, locus YOR083W, strain WHI5, stronger effect = lower value 0.994 | S. cerevisiae deletion strains, locus YOR106W, strain vam3, stronger effect = lower value 1 | S. cerevisiae deletion strains, locus YOR136W, strain idh2, stronger effect = lower value 0.96 | S. cerevisiae deletion strains, locus YOR144C, strain elg1, stronger effect = lower value 0.952 | S. cerevisiae deletion strains, locus YOR184W, strain ser1, stronger effect = lower value 0.954 | S. cerevisiae deletion strains, locus YOR231W, strain MKK1, stronger effect = lower value 1.04 | S. cerevisiae deletion strains, locus YOR265W, strain rbl2, stronger effect = lower value 0.992 | S. cerevisiae deletion strains, locus YOR270C, strain vph1, stronger effect = lower value 0.978 | S. cerevisiae deletion strains, locus YOR290C, strain snf2, stronger effect = lower value 0.99 | S. cerevisiae deletion strains, locus YOR316C, strain cot1, stronger effect = lower value 0.945 | S. cerevisiae deletion strains, locus YPL051W, strain arl3, stronger effect = lower value 0.989 | S. cerevisiae deletion strains, locus YPL055C, strain LGE1, stronger effect = lower value 0.983 | S. cerevisiae deletion strains, locus YPL078C, strain atp4, stronger effect = lower value 0.991 | S. cerevisiae deletion strains, locus YPL106C, strain sse1, stronger effect = lower value 0.991 | S. cerevisiae deletion strains, locus YPL240C, strain hsp82, stronger effect = lower value 0.989 | S. cerevisiae deletion strains, locus YPL241C, strain CIN2, stronger effect = lower value 0.973 | S. cerevisiae deletion strains, locus YPL256C, strain CLN2, stronger effect = lower value 1.05 | S. cerevisiae deletion strains, locus YPR119W, strain clb2, stronger effect = lower value 0.932 | S. cerevisiae deletion strains, locus YPR141C, strain kar3, stronger effect = lower value 0.93 | S. cerevisiae deletion strains, locus YPR163C, strain tif3, stronger effect = lower value 0.952 | S. cerevisiae deletion strains, locus YPR167C, strain met16, stronger effect = lower value 0.942 | S. cerevisiae deletion strains, strain wtn01, stronger effect = lower value 0.936 | S. cerevisiae strains, strain wild type, stronger effect = lower value 0.958
active: S. cerevisiae deletion strains, locus YKL068W, stronger effect = lower value 0.94 | S. cerevisiae deletion strains, locus YLR039C, strain RIC1, stronger effect = lower value 0.637 | S. cerevisiae deletion strains, locus YNL307C, strain MCK1, stronger effect = lower value 0.841
